Measured values taken from the supplement of paper PMC10849652.
Of roughly 7,900 targets only a part is listed; those with a hit were picked by preference. About 0.6% of all pairs of compound and target were hits. A number with no mark means an inactive call.

Sequence of UniProt Q86WV6 (Q86WV6 whole entry, looked up): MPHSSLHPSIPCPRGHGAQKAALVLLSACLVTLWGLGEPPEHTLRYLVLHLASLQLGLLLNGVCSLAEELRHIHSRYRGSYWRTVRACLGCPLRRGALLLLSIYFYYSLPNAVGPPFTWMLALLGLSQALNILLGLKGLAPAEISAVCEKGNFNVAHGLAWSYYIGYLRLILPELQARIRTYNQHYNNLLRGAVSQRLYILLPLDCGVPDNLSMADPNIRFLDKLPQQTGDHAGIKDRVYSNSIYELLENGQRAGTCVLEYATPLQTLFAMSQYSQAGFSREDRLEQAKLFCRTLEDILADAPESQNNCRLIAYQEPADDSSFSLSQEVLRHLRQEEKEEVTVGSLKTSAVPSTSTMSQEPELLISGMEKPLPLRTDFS
Sequence of UniProt P49754 (P49754 whole entry, looked up): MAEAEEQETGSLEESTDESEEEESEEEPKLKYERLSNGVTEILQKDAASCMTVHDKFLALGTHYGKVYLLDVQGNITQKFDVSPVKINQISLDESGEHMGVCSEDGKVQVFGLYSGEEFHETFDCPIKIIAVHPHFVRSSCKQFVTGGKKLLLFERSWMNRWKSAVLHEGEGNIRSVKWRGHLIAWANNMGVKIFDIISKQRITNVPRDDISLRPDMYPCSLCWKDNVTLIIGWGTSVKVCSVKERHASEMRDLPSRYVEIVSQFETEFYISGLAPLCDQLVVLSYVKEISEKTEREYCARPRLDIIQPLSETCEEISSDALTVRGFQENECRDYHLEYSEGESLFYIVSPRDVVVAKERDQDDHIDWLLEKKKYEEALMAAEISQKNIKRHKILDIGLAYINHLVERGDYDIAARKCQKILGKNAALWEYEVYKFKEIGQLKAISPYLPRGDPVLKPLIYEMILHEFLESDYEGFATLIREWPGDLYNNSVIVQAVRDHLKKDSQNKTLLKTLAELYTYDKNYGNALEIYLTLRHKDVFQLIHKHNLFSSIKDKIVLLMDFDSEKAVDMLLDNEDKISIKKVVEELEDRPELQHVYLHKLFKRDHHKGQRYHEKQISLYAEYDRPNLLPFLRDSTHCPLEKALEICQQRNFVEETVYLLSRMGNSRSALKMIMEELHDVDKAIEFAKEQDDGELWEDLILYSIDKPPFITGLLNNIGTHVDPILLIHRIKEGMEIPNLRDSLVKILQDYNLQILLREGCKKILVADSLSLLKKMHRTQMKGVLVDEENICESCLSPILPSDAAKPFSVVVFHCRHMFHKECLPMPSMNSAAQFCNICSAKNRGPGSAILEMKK
Sequence of UniProt Q14157 (Q14157 whole entry, looked up): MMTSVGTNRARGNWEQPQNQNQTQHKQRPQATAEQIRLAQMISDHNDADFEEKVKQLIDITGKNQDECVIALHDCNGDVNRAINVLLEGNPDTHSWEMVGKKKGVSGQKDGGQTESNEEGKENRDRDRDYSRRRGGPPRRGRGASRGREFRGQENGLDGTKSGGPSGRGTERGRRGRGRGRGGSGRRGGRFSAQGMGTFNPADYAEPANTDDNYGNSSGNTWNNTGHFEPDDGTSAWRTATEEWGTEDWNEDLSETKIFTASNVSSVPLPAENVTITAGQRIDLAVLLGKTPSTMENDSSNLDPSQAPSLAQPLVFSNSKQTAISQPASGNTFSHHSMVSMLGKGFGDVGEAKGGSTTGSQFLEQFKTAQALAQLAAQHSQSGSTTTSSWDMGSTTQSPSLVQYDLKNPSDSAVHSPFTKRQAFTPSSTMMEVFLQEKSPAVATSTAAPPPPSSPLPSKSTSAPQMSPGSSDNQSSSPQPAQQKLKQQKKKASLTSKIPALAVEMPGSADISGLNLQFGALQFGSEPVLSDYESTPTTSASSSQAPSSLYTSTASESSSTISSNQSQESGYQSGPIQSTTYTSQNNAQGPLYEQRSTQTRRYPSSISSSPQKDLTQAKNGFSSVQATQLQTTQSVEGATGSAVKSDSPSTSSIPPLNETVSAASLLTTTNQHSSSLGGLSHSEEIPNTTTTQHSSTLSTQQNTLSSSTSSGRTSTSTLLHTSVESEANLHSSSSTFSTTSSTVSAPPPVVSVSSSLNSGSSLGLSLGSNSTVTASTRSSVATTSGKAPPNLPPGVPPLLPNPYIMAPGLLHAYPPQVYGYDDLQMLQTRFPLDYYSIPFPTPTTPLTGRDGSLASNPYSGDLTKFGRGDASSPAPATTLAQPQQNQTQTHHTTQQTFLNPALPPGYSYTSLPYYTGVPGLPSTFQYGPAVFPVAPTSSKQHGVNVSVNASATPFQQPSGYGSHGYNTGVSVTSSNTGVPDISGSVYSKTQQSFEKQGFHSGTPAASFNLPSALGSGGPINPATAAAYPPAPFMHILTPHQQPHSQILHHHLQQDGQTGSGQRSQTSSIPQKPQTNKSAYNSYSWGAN
Sequence of UniProt O43156 (O43156 whole entry, looked up): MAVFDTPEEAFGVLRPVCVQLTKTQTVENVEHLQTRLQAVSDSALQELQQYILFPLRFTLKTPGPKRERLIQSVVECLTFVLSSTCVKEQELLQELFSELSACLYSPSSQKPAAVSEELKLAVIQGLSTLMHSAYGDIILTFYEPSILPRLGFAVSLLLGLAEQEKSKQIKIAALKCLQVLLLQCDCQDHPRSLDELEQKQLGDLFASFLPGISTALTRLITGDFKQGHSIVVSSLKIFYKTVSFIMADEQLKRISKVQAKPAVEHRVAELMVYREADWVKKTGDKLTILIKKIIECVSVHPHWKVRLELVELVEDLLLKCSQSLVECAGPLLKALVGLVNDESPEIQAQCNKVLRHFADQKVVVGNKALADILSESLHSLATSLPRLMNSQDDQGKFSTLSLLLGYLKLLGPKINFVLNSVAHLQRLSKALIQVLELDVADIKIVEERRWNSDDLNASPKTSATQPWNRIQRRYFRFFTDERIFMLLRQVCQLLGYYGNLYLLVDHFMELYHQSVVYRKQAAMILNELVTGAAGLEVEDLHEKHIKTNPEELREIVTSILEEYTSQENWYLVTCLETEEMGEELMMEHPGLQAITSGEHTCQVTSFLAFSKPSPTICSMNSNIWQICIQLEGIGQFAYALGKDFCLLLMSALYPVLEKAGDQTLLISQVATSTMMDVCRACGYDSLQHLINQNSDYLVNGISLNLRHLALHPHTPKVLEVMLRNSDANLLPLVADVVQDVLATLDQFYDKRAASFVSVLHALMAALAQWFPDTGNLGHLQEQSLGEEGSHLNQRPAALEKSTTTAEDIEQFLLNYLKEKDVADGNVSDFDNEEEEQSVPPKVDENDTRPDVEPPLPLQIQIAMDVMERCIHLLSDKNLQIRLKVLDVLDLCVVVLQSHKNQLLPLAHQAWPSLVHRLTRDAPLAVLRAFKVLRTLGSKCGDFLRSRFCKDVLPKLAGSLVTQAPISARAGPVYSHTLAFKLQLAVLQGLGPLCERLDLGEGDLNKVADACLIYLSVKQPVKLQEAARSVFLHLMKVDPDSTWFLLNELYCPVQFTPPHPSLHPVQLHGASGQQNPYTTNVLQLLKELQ
Sequence of UniProt P21796 (P21796 whole entry, looked up): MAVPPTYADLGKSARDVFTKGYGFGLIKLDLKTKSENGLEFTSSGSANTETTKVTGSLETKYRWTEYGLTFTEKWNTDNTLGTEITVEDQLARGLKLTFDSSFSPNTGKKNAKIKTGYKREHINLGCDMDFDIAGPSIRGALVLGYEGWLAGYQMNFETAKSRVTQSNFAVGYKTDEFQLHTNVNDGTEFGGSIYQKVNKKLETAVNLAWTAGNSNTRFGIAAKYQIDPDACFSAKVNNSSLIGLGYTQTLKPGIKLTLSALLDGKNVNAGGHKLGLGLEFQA
Sequence of UniProt Q5R3I4 (Q5R3I4 whole entry, looked up): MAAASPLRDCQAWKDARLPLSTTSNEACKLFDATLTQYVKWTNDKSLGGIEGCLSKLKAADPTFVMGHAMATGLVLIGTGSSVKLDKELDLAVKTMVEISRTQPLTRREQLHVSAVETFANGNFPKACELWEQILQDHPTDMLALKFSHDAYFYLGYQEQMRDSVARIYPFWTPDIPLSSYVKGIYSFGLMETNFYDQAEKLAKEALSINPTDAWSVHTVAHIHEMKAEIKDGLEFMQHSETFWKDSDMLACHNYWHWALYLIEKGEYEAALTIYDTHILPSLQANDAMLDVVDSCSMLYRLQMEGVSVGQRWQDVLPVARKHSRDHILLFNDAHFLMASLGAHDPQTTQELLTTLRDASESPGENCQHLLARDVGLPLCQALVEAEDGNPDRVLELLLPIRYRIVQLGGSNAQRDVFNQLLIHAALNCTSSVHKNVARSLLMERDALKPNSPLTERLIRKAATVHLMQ
Sequence of UniProt Q9NUM4 (Q9NUM4 whole entry, looked up): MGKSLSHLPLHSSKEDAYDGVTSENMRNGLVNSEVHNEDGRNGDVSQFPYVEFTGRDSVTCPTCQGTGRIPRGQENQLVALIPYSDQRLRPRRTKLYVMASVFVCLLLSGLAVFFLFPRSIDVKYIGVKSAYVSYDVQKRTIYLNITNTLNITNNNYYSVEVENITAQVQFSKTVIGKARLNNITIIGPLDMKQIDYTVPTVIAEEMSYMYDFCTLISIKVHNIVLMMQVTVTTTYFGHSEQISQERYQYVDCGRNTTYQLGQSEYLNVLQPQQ
Sequence of UniProt O75554 (O75554 whole entry, looked up): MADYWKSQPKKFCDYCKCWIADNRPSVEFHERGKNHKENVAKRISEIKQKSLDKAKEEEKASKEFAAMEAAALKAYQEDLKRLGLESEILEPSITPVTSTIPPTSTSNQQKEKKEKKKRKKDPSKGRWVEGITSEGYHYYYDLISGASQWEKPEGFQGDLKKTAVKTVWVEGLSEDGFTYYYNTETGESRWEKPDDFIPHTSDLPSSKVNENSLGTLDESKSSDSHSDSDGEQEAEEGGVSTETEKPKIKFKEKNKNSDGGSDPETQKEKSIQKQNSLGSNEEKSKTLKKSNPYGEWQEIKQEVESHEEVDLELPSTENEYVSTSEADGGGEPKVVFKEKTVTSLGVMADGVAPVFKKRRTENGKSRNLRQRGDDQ
Sequence of UniProt Q9Y3C0 (Q9Y3C0 whole entry, looked up): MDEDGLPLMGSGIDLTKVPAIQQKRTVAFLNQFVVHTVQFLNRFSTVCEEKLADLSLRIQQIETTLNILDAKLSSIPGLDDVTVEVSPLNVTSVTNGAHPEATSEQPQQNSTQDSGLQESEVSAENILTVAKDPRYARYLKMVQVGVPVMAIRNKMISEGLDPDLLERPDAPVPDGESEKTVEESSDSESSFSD

These targets were tested with CC1=C2C(=CC=C1)N=C(N(C2=O)C3=CC=CC=C3C)CN4C=NC5=C(N=CN=C54)N (assay: log2 fold change, soluble protein after heating vs DMSO (PISA); higher = thermal stabilisation; K562 cells, 10 uM, 30 min; active = over 0.2 and 3.5 SD of the protein, either way, in both replicates (recomputed)).
Outline: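 For each measurement, 10 μM compound was applied for 30 min to K562 cells at 2×10^6 cells/mL. Aliquots were heated for 3 min across 48°C-58°C, pooled, and extracted in PBS with 0.5% NP-40 at 4°C; the supernatant after 21,000xg for 90 min was soluble protein. This was quantified by TMTpro 16plex LC-MS/MS with channel sums equalised, and thermal stability was reported relative to control samples from duplicates, on a log2 fold-change scale.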
For TTC38 (UniProt Q5R3I4), the log2 fold change was 0.032. Work on TSFM (UniProt P43897) yielded a log2 fold change of 0.177. With VPS8 (UniProt Q8N3P4) the log2 fold change was 0.042. In the case of TXNRD1 (UniProt Q16881), the log2 fold change is reported as 0.023. With TUBA4A (UniProt C9JJQ8) the log2 fold change was 0. Work on WARS2 (UniProt Q9UGM6) yielded a log2 fold change of 0.104. For UBA52 (UniProt P62987), the log2 fold change was -0.569. Work on TMEM164 (UniProt Q5U3C3) yielded a log2 fold change of 0.257. With XPO6 (UniProt Q96QU8) the log2 fold change was 0.082. TTI1 (UniProt O43156) showed a log2 fold change of 0.022. Work on TOP2A isoform 4 (UniProt P11388) yielded a log2 fold change of -0.703. For UBAP2L isoform 1 (UniProt Q14157), the log2 fold change was 0.059. UFL1 (UniProt O94874) showed a log2 fold change of 0.039. XRCC5 (UniProt P13010) gave a log2 fold change of 0.095. In the case of VTI1B (UniProt Q9UEU0), the log2 fold change is reported as 0.045. TMEM173 (UniProt Q86WV6) gave a log2 fold change of 0.086. WBP4 (UniProt O75554) showed a log2 fold change of -0.024. Work on VDAC1 (UniProt P21796) yielded a log2 fold change of -0.024. TRAPPC2L (UniProt Q9UL33) showed a log2 fold change of -0.058. Work on TRAM1 (UniProt Q15629) yielded a log2 fold change of -0.008. WASHC3 (UniProt Q9Y3C0) was tested, and the log2 fold change was 0.045. With TMEM106B (UniProt Q9NUM4) the log2 fold change was -0.008. With VPS41 (UniProt P49754) the log2 fold change was 0.152.
